# IL-1B inflam inh = blocks inflammasome-driven IL-1 beta release | THP-1 LPS/ATP IL-1B secretion, AlphaLISA, 16 h; stronger effect = lower value | activity change, % at 57.5 µM | AID 743279 | 360,000 tested, 4.7% active; in the data active means activity change below about -50%; inconclusive means mostly about -30% to -49%
#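 Secreted IL-1B measured by AlphaLISA bead assay after 16 h compound exposure of THP-1 cells; compounds (final up to 57.5 uM) added 1 h before LPS (250 ng/mL) and ATP (1.25 mM) stimulation; lower signal means less secretion.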
# DT40 TDP1 no CPT = qHTS for Inhibitors of human tyrosyl-DNA phosphodiesterase 1 (TDP1): qHTS in cells in absence of CPT | Potency, µM (top dose mostly 46.2 µM), without a hit: top-dose activity change, negative = growth inhibition, usual class: inhibitors | 420,000 tested, 15% active | DT40 Tdp1-/- hTDP1 cells, no CPT, ATP luminescence, 48 h | AID 686978, 2013; further: potency means the concentration at half of the fitted maximal effect; nearly all actives have a fitted effect of over 55% in size
#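 Stably hTDP1-transfected Tdp1-null chicken DT40 cells were treated with library compounds minus camptothecin and grown for at least 48 hr at 37 °C, after which cellular ATP was quantified by luminescence.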
# DT40 TDP1 CPT = DT40-hTDP1 cell growth loss with CPT; chicken DT40 Tdp1-/-;hTDP1 cells + 20 nM CPT, ATP luminescence, 48 h; Potency, µM (highest dose often 46.2 µM), inactives show top-dose activity change, negative = growth inhibition, actives largely listed as inhibitors; AID 686979; 420,000 tested, 12% active; further: potency means the concentration at half of the fitted maximal effect; nearly all actives have a fitted effect of over 55% in size
#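 Cell growth measured by CellTiter-Glo luminescence after a minimum 48 h, 37 C compound exposure with 20 nM CPT in Tdp1-knockout DT40 cells stably expressing hTDP1, seeded 400/well; qHTS titration format.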
# CtBP-E1A blk = inhibitors of CtBP/E1A interaction; activity change, % (concentration not given with the values); AlphaScreen GST-E1A/His-CtBP binding, 1536-well; stronger effect = lower value; 340,000 tested, 0.49% active; AID 651724; in the data active means activity change below about -65%; inconclusive means mostly about -30% to -63%
#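 In 5 uL wells, 23 nL compound meets equimolar GST-E1A and His-CtBP (5X stock 125 nM each) for 2 h, 37 °C. Beads (5X, 50 ug/mL) then 1 h, 37 °C, dark.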
# Six1-Eya2 inh = blocks human Six1 binding to Eya2; Q15475+O00167; AlphaScreen GST-Six1/His-Eya2 binding, biochemical; stronger effect = lower value; activity change, % (concentration not given with the values); 360,000 tested, 0.56% active; AID 651725; in the data active means activity change below about -65%; inconclusive means mostly about -30% to -63%
# Target sequence (O00167 whole entry, looked up): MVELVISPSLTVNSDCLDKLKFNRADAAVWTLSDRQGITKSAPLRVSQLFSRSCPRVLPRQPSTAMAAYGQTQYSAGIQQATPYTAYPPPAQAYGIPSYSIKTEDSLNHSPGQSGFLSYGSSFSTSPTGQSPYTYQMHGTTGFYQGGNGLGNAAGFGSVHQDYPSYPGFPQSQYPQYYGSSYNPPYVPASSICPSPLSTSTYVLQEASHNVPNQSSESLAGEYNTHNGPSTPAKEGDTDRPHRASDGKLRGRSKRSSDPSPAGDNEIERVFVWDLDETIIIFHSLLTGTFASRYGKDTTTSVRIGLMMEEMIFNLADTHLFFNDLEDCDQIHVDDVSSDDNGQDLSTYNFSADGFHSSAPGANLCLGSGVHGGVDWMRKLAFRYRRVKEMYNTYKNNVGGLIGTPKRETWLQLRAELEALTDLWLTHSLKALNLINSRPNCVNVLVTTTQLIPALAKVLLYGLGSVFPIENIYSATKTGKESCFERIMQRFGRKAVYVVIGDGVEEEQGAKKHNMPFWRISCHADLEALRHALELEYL
# Target sequence (Q15475 whole entry, looked up): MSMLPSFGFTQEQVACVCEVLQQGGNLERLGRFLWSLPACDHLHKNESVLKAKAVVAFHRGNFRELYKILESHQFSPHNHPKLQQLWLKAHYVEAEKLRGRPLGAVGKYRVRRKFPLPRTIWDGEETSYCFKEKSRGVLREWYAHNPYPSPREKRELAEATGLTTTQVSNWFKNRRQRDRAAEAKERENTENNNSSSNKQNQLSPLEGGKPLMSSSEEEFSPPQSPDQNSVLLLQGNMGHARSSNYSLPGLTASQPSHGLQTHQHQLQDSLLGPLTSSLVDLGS
#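 AlphaScreen with GST-Six1 and His-Eya2 (5X mix: 250 nM and 500 nM), glutathione donor and nickel acceptor beads; buffer 50 mM Tris pH 8.0, 300 mM NaCl, 1 mM TCEP; 1 h at 37 C in the dark.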
# TDP1 block = inhibitors of human tyrosyl-DNA phosphodiesterase TDP1 | Q9NUW8 | recombinant TDP1, AlphaScreen DNA substrate cleavage | Potency, µM (top dose mostly 130 µM), for inactives: at the highest dose activity change, negative = inhibition, most hits filed as inhibitors | 350,000 tested, 0.28% active | AID 485290; further: potency means the concentration at half of the fitted maximal effect; nearly all actives have a fitted effect of over 40% in size
#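 Signal: AlphaScreen proximity between streptavidin donor and anti-FITC acceptor beads on intact substrate. Reaction: Tdp1 1 nM, substrate 15 nM final, 5 min RT after 15 min compound preincubation.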
# * marks the source's active call; other numbers are inactive results; ? = inconclusive; · = no result given; ! = not confirmed by another sample; [ ] = another dose, or the depositor's remark. This is a sample that favours compounds with a hit; in the whole collection about 18% have one here. Unless noted, the call rests on the fitted dose curve; in most records, active means well fitted curve in the direction sought with a large enough effect; inconclusive means small, poorly fitted or top-dose-only effect, or another doubt; inactive means no such curve, though single readings can be large; an effect the other way counts as inactive or inconclusive. On the % scale 0 is the no-effect control and ±100 the full control effect.
SMILES,IL-1B inflam inh,DT40 TDP1 no CPT,DT40 TDP1 CPT,CtBP-E1A blk,Six1-Eya2 inh,TDP1 block
CCN(CC(=O)Nc1cccc(OC)c1)C(=O)c1cnc(Cl)c(Cl)c1,-83.1*,?,-11.3%,-20.7,0.3,10.0%
COc1ccc(/C=N/Nc2nc(C)cc(-c3ccccc3)n2)c(OC)c1,23.4,20.6µM*,13.2%,-0.9,3.3,3.4%
Clc1cccc(-c2nn3c(-c4cccc(Cl)c4)nnc3s2)c1,·,·,·,·,·,0.0%
CC(=O)c1ccccc1OCCOCCOCCOc1ccccc1C(C)=O,-16.1,?,18.4µM*,-1.6,-13.7,-13.9%
CN(C)c1ccc(C2CCc3ccccc3N2C(=O)c2ccccc2)cc1 (configuration not stated),·,7.94µM*,11.2µM*,·,·,·
COc1cccc(-c2nn(C)c3sc(C(=O)NCCc4cccc(C)c4)cc23)c1,·,5.17µM*,10.3µM*,·,·,0.0%
Cc1ccc(NC(=O)C[n+]2cc(-c3ccccc3)n3c2CCC3)cc1,0.0,?,-1.4%,·,-2.1,6.0%
CCOC(=O)C1=C(c2ccccc2)NC(N)=NC1c1ccc(OCc2ccc(Cl)cc2)c(OC)c1 (configuration not stated),?,?,23.1µM*,·,-11.3,7.5%
Nc1c(C(=O)N/N=C/c2cccnc2)oc2nc(-c3ccco3)cc(-c3ccco3)c12,-11.4,0.461µM*,2.91µM*,-21.5,-27.5,6.8%
NC(=O)N=Nc1c(O)[nH]c2c(Br)cc(Br)cc12,·,·,·,·,·,-12.3%
CCCCCCC1(C)NC(c2ccc3c(c2)OCO3)=CC(c2cc(Br)ccc2O)N1 (configuration not stated),·,·,·,·,·,1.0%
CN1C[C@@H]2[C@@H]3C(=O)N(Cc4ccccc4)C(=O)[C@@H]3[C@](Cc3ccccc3)(C1=O)N2C(=O)c1ccc(C(C)(C)C)cc1,-88.5*,16.4µM*,16.4µM*,-0.3,-1.3,·
Cc1ccc2c(=O)[nH]c(Nc3nc(C)cc(-c4ccccc4)n3)nc2c1,-20.6,11.6µM*,10.3µM*,3.1,4.7,-2.5%
Cc1nc2ccc(NC(=O)c3sccc3C)cc2s1,?,?,-14.7%,4.7,3.4,5.9%
O=c1c(-c2ccc(Cl)cc2)nc2cnc(N3CCOCC3)nc2n1C1CC1,·,11.5%,-3.5%,·,·,·
COc1ccc(-c2nn(-c3ccccc3)cc2C(=O)Nc2ccc(C(=O)O)cc2)cc1,-26.3,?,1.5%,15.3,0.5,4.0%
CS(=O)(=O)C1=NSC2=NC(=O)/C(=C\c3ccc(OC(=O)c4ccco4)cc3)C(=N)N21,·,·,·,·,·,-20.8%
Cc1ccc(N(Cc2cc3ccc(C)cc3[nH]c2=O)C(=O)c2cccs2)cc1,34.7,-14.6%,-21.9%,3.7,0.2,·
CCN(c1ccccc1)S(=O)(=O)c1ccc(OC)c(NC(=O)CN(C)C)c1,0.7,?,?,·,-8.3,-8.4%
COC(=O)[C@H](Cc1ccc(O)cc1)NC(=O)Cn1cnc2c(OCc3ccccc3)ncnc21,92.9,0.0%,11.8%,-2.7,3.7,0.5%
COc1ccc2c(c1)-c1nc(NC(=O)c3cc(OC)c(OC)c(OC)c3)sc1CC2,·,18.4µM*,?,·,·,8.5%
COc1cccc(CNC(=O)Nc2cn(CC(C)C)c(=O)c3ccccc23)c1,·,?,-24.5%,·,·,2.1%
Cc1cc2c(cc1S(=O)(=O)N1CCN(c3ccccc3)CC1)OCCN2C,6.8,-25.7%,7.31µM*,-15.7,?,·
Cc1cc([N+](=O)[O-])nn1Cc1noc(C(=O)NCCCn2ccnc2)n1,9.3,-7.4%,2.2%,-3.6,0.0,9.3%
Cc1c(Cl)cccc1NC(=O)N1CCCC1,-28.9,2.4%,20.3%,0.5,7.3,-1.2%
SMILES,IL-1B inflam inh,DT40 TDP1 no CPT,DT40 TDP1 CPT,CtBP-E1A blk,Six1-Eya2 inh,TDP1 block
Cc1nc2ccc(C(=O)Nc3ccc4c(c3)OCC(=O)N4)cn2c1N(C)C(=O)CCc1ccccc1,-9.6,18.4µM*,?,-23.2,-8.3,·
COc1ccc(-c2c3c(=O)n(C)c(=O)n(C)c3c3c(-c4cccc(C)c4)nc4ccccc4n23)cc1,·,20.6µM*,?,·,·,0.0%
CCN(Cc1ccccc1)C(=O)COC(=O)c1c(C)nsc1NC,30.3,20.6µM*,14.6µM*,2.3,-1.1,0.3%
CCn1c(=O)c(C(=O)Nc2nc3ccccc3[nH]2)c(O)c2ccccc21,25.1,2.59µM*,2.91µM*,-6.4,2.9,7.8%
CCc1ccc(S(=O)(=O)c2cn(C)c3cc(N4CCCCC4C)c(F)cc3c2=O)cc1 (configuration not stated),·,14.6µM*,?,·,·,1.2%
CCC(C(=O)NCCc1ccc(SC)cc1)n1nc(C)c2sc3ccccc3c2c1=O (configuration not stated),·,23.1µM*,?,·,·,5.7%
CC(=O)Oc1cc2c(c3ccccc13)CCC2=O,-12.0,?,30.2%,-0.9,-6.4,·
CC(C)C(NC(=O)c1ccccc1F)C(=O)Nc1nccs1 (configuration not stated),-5.6,-25.0%,4.5%,·,2.8,-3.7%
O=C(NCc1cccn1Cc1ccccc1)Nc1ccc(Br)cc1F,·,?,?,·,·,4.5%
CCCCOc1ccc(C(=O)Nc2ccc(N3CCN(C(=O)C(C)C)CC3)cc2)cc1,-8.3,7.31µM*,8.2µM*,-1.5,-2.7,4.3%
CS(=O)(=O)C1=NN2C(=N)/C(=C\c3ccc(OC(=O)c4ccco4)cc3)C(=O)N=C2S1,75.8,-9.3%,-1.0%,·,6.7,50.1µM*
O=C(COC(=O)c1cc(S(=O)(=O)N2CCCCC2)ccc1N1CCOCC1)c1ccccc1Cl,-1.2,-28.0%,-13.5%,2.3,-0.3,·
Fc1ccc(/C=N/Nc2nnnn2-c2ccccc2)cc1,0.0,-12.6%,2.4%,0.9,-0.9,0.0%
CCO[C@@H]1OC(C(=O)NC2CC2)=C[C@H](C(C)(C)C)[C@H]1CCCO,-2.0,-2.9%,8.0%,8.7,3.4,3.5%
C=CCC1C=CC(Oc2ccc(F)cc2C)C(CO)O1 (configuration not stated),·,·,·,·,·,2.6%[21 µM]

# High-throughput results: PubChem, National Center for Advancing Translational Sciences (NCATS)
